# Source: PubChem BioAssay (Tox21)
# Values joined by “and” are separate entries in the source; they are usually repeats but may differ in a detail not shown here. Identical values can stand only once. Results filed as inconclusive are left out. Where a call stands in place of a potency, no number is given. Some structures have more than one record in an assay (separate samples or runs), and their calls can disagree. Active and inactive are the calls of the source. Unless noted, calls come from the whole dose curve.
# Tests used:
# [1] = Nuclear factor erythroid 2-related factor 2/antioxidant responsive element (Nrf2/ARE) small molecule agonists: qHTS cell viability counter screen in human keratinocytes (AID 1919968; active = well fitted curve in the direction sought with a large enough effect in the repeat runs; an effect the other way counts as inactive or inconclusive; note: nearly all actives have a fitted effect of over 55% in size; note: potency is the fitted concentration of half-maximal effect)
# How it was run: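 After a 5 h attachment period, ARE-reporter keratinocytes were dosed with compounds in DMSO and then cultured 23 h at 37 C. Cell viability came from CellTiter-Fluor signal read after a further 1 h.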
# [2] = Nuclear factor erythroid 2-related factor 2/antioxidant responsive element (Nrf2/ARE) small molecule agonists: luciferase reporter gene qHTS assay in human keratinocytes (AID 1919969); note: nearly all actives have a fitted effect of over 35% in size; note: potency is the fitted concentration of half-maximal effect
# [3] = biological target: Gonadotropin-releasing hormone receptor (Homo sapiens) (UniProt P30968); test: Human gonadotropin-releasing hormone receptor (GnRHR) small molecule agonists, calcium flux assay in GnRHR-HEK293 cells (AID 1920063); note: nearly all actives have a fitted effect of over 35% in size; note: potency is the fitted concentration of half-maximal effect
# How it was run: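 We seeded human GnRHR-expressing HEK293 cells for 18 hours, loaded them with calcium dye for an hour at 37 C, added test compounds, and recorded fluorescence intensity kinetically for three minutes.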
# [4] = biological target: KiSS-1 receptor (Homo sapiens) (UniProt Q969F8); test: Human kisspeptin (KISS1R) small molecule agonists, calcium flux assay in KISS1R-HEK293 cells (AID 1920064; active = well fitted curve in the direction sought with a large enough effect in the repeat runs; an effect the other way counts as inactive or inconclusive)
# How it was run: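 Kinetic calcium assay, 1 s sampling over 3 min at Ex/Em 480/540, in HEK293 cells engineered with human KISS1R; compounds delivered in DMSO after 1 h dye loading.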
# [5] = G protein-coupled receptor (GPCR) small molecule agonists, calcium flux assay: HEK293 wild type cell line counter screen (AID 1920065)
# How it was run: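 Calcium-sensitive dye, loaded 1 h at 37 C into cells cultured 18 h, reports compound-evoked calcium release as fluorescence (Ex/Em 480/540), measured over 3 min. Agonist mode; 15-point titrations, triplicate.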
# [6] = p53 small molecule agonists, cell-based qHTS assay with human liver microsomes (AID 1963577); note: potency is the fitted concentration of half-maximal effect
# How it was run: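 p53RE-bla reporter cells were pre-incubated 5 h at 37 C, then treated with compounds plus human liver microsomes (0.5 mg/mL final) and NADPH (0.5 mg/mL final) for 16 h at 37 C. Beta-lactamase activity was read by LiveBLAzer fluorescence after 2 h at room temperature.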
# [7] = p53 small molecule agonists, cell-based qHTS assay with rat liver microsomes (AID 1963578)
# How it was run: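 p53RE-bla cells were exposed to compounds together with rat liver microsomes (0.5 mg/mL final) and NADPH (0.5 mg/mL final) for 16 h at 37 C, then read by LiveBLAzer beta-lactamase fluorescence after 2 h at room temperature.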
# [8] = p53 small molecule agonists, cell-based qHTS assay with human liver microsomes: qHTS cell viability counter screen (AID 1963579); note: nearly all actives have a fitted effect of over 45% in size
# How it was run: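 p53RE-bla cells (4,000/well) were pre-incubated 5 h at 37 C, then given compounds in DMSO plus human liver microsomes (0.5 mg/mL final) and NADPH (0.5 mg/mL final) for 16 h at 37 C. Viability was read by CellTiter-Glo luminescence.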
# [9] = p53 small molecule agonists, cell-based qHTS assay: qHTS cell viability counter screen (AID 1963581); note: nearly all actives have a fitted effect of over 45% in size; note: potency is the fitted concentration of half-maximal effect
# How it was run: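 Following 5 h attachment, HCT-116 p53RE-bla cells took up compound for 16 h at 37 C; the reporter was read with B/G FRET substrate (2 h RT), and viability then via CellTiter-Glo ATP luminescence.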
# [10] = p53 small molecule agonists, cell-based qHTS assay (AID 1963582; active = well fitted activation curve with a large enough effect in the signal ratio in the repeat runs, not every such curve was filed as active; the % refers to the signal ratio)
# How it was run: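 In this cell-based concentration-response screen, a p53 response element drives beta-lactamase; cells received DMSO-borne compounds after 5 h culture and were incubated a further 16 h before FRET substrate development.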
# [11] = biological target: 5-hydroxytryptamine receptor 2A (Homo sapiens) (UniProt P28223); test: 5-hydroxytryptamine receptor 2A (HTR2A) small molecule antagonists, cell-based qHTS assay (AID 1963586); note: nearly all actives have a fitted effect of over 45% in size
# How it was run: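 Antagonist-mode intracellular calcium assay: DOI (4 nM) added after 5 min compound pre-incubation at room temperature to dye-loaded HTR2A-CHO cells. Fluorescence followed for 3 min, sampled every second.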
# [12] = biological target: 5-hydroxytryptamine receptor 2A (Homo sapiens) (UniProt P28223); test: 5-hydroxytryptamine receptor 2A (HTR2A) small molecule agonists, cell-based qHTS assay (AID 1963587); note: nearly all actives have a fitted effect of over 30% in size; note: potency is the fitted concentration of half-maximal effect
# How it was run: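 CHO cells stably expressing human HTR2A, plated 18 h, loaded with calcium dye 1 h at 37 C. Agonist mode: compounds added and intracellular calcium fluorescence recorded kinetically for 2 min at 1 sec intervals.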
# [13] = biological target: Muscarinic acetylcholine receptor M1 (Homo sapiens) (UniProt P11229); test: Cholinergic receptor muscarinic 1 (CHRM1) small molecule antagonists, cell-based qHTS assay (AID 1963588); note: nearly all actives have a fitted effect of over 40% in size
# How it was run: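 CHRM1-CHO calcium-flux assay, antagonist mode. Cells were seeded 18 h, dye-loaded 1 h at 37 C and given compound for 5 min at RT, then acetylcholine was added at 50nM. FDSS fluorescence was read 3 min; 15 concentrations, three runs.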
# [14] = biological target: Muscarinic acetylcholine receptor M1 (Homo sapiens) (UniProt P11229); test: Cholinergic receptor muscarinic 1 (CHRM1) small molecule agonists, cell-based qHTS assay (AID 1963589); note: nearly all actives have a fitted effect of over 35% in size; note: potency is the fitted concentration of half-maximal effect
# How it was run: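 Measures agonist-induced intracellular calcium rise. Stable human CHRM1 CHO line, 1 h dye load at 37 C, compounds from DMSO, kinetic fluorescence read.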
# [15] = cAMP Responsive Elements (CRE) small molecule antagonists, cell-based qHTS assay (AID 1963591; active = well fitted inhibition curve with a large enough effect in the signal ratio in the repeat runs, not every such curve was filed as active; the % refers to the signal ratio)
# How it was run: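 HEK293T cells carrying a CRE-driven beta-lactamase reporter receive compound and NKH477 (0.25 uM final) for 3 h. Fluorescence from LiveBLAzer B/G FRET substrate is read after 2 h at room temperature.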
# [16] = biological target: Beta-2 adrenergic receptor (Homo sapiens) (UniProt P07550); test: Adrenergic beta2 receptor (ADRB2) small molecule antagonists, cell-based qHTS assay (AID 1963592); note: series mostly up to about 92 µM; nearly all actives have a fitted effect of over 50% in size
# How it was run: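 Cells (CHO, stable ADRB2 overexpression) incubated 18-20hr at 37C; compounds added from DMSO; agonist mix (1nM isoproterenol, 100uM IBMX, 25uM Ro-20-1724) added; 0.5hr RT; d2-cAMP and anti-cAMP-cryptate added; 1hr RT; 665/615 nm read.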
# [17] = biological target: D(2) dopamine receptor (Homo sapiens) (UniProt P14416); test: Dopamine D2 receptor (DRD2) small molecule antagonists, cell-based qHTS assay (AID 1963595; active = well fitted inhibition curve with a large enough effect in the signal ratio in the repeat runs, with a control signal flat; the % refers to the signal ratio; note: potency is the fitted concentration of half-maximal effect)
# How it was run: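 Stable D2 receptor HEK293 line, 24 h after seeding. Compound preincubated 10 min, then quinpirole (12 nM) with forskolin analogue NKH477 (200 nM), 30 min, room temperature. Detection by time-resolved FRET of cAMP.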
# [18] = cAMP Responsive Elements (CRE) small molecule agonists, cell-based qHTS assay (AID 1963590)
# How it was run: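 A CRE-responsive beta-lactamase reporter in HEK 293T cells was used. Treatment ran 3 h at 37 C; detection used LiveBLAzer B/G FRET substrate for 2 h at room temperature.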
# [19] = biological target: D(2) dopamine receptor (Homo sapiens) (UniProt P14416); test: Dopamine D2 receptor (DRD2) small molecule agonists, cell-based qHTS assay (AID 1963594); note: nearly all actives have a fitted effect of over 35% in size
# How it was run: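 HEK293 cells stably expressing human DRD2, pre-treated with PDE inhibitor Ro20-1724 (0.1 mM final) and compound 10 min at room temperature, then stimulated with NKH477 (200nM […]) for 30 min. cAMP read by HTRF (665/620 nm).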
# [20] = p53 small molecule agonists, cell-based qHTS assay with rat liver microsomes: qHTS cell viability counter screen (AID 1963580); note: nearly all actives have a fitted effect of over 45% in size
# How it was run: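 Viability is assessed in parallel with the p53 reporter read: HCT-116 p53RE-bla cells receive compounds plus rat microsomes and NADPH (0.5 mg/mL final apiece), incubate 16 h at 37 C, and then CellTiter-Glo luminescence is recorded.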
# Chain of Muscarinic acetylcholine receptor M1 (Homo sapiens) (P11229 whole entry, looked up): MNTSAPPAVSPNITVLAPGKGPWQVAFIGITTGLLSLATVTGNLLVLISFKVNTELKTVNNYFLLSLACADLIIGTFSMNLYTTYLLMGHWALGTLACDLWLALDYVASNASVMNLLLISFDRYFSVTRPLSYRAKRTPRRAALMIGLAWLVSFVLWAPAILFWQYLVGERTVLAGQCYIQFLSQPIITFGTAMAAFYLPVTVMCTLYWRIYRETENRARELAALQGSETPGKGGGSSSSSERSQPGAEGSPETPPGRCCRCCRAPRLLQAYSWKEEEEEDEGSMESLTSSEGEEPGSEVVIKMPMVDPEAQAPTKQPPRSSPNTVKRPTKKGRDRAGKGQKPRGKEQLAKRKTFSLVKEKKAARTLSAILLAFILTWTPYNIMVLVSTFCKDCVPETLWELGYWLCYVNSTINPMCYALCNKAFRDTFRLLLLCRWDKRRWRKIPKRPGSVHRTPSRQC
# Chain of KiSS-1 receptor (Homo sapiens) (Q969F8 whole entry, looked up): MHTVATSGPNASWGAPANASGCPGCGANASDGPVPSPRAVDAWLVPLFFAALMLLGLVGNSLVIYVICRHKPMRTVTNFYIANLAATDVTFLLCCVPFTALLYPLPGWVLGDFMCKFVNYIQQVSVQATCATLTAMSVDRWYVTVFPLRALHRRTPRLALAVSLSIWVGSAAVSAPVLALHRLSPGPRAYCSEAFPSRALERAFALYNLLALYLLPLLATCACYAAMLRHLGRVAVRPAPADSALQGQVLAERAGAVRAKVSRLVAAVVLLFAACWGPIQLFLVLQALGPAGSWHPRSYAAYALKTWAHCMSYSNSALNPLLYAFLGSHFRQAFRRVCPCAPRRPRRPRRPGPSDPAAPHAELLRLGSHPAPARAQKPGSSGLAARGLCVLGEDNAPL
# Chain of Gonadotropin-releasing hormone receptor (Homo sapiens) (P30968 whole entry, looked up): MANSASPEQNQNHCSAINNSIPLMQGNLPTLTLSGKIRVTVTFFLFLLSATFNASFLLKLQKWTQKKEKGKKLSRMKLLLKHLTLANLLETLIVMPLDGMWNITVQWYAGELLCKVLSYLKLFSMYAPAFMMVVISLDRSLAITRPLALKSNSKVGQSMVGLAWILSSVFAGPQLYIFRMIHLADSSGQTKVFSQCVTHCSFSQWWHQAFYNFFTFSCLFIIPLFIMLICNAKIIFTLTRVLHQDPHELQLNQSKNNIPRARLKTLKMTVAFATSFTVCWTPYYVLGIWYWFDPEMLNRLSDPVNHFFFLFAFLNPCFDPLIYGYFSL
# Chain of Beta-2 adrenergic receptor (Homo sapiens) (P07550 whole entry, looked up): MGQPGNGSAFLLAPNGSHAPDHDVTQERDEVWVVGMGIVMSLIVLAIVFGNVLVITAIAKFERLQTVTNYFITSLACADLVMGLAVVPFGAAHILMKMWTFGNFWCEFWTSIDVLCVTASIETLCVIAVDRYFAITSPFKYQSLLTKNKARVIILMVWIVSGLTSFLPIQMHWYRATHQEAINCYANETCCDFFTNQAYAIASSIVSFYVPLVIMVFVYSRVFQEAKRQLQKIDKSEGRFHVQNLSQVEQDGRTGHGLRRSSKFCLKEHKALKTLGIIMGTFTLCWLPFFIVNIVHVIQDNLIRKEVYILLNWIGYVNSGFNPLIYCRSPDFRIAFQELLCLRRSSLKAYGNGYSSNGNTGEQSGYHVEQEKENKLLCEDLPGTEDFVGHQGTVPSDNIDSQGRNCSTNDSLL
# Chain of D(2) dopamine receptor (Homo sapiens) (P14416 whole entry, looked up): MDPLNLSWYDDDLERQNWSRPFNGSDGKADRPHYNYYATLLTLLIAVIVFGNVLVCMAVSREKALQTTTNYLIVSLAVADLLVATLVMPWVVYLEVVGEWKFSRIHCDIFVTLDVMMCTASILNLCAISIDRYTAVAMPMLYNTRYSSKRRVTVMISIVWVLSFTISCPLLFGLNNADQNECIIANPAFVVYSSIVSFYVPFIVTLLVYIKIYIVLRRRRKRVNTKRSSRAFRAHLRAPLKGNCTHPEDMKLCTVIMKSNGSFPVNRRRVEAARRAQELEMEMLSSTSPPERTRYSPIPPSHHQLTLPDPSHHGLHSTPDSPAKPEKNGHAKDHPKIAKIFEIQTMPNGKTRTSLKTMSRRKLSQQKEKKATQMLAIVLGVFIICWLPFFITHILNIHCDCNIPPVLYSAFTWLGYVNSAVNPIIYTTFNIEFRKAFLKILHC
# Chain of 5-hydroxytryptamine receptor 2A (Homo sapiens) (P28223 whole entry, looked up): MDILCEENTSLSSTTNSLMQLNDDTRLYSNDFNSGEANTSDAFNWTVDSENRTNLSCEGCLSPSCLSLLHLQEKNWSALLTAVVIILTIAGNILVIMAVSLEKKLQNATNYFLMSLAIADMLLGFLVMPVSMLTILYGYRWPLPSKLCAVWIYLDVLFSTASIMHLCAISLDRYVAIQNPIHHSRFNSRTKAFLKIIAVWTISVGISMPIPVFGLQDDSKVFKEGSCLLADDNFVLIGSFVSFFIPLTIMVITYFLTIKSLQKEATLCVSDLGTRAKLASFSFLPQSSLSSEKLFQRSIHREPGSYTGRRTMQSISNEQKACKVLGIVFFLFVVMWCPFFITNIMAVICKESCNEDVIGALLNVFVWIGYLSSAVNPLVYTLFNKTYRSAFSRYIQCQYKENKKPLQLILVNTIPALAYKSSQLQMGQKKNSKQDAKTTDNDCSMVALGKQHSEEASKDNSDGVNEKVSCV
Compound,Potency [1],Potency [2],Potency [3],Potency [4],Potency [5],Potency [6],Potency [7],Potency [8],Potency [9],Potency [10],Potency [11],Potency [12],Potency [13],Potency [14],Potency [15],Potency [16],Potency [17],Potency [18],Potency [19],Potency [20]
Cc1cc(Cl)ccc1OCC(=O)O,inactive,inactive,inactive,inactive,inactive,inactive,inactive,inactive,inactive,inactive,inactive,inactive,inactive,inactive,inactive,inactive,inactive,,,
ClCCOCCCl,inactive,inactive,inactive,inactive,inactive,inactive,inactive,inactive,inactive,inactive,inactive,inactive,,inactive,inactive,inactive,inactive,inactive,inactive,
CCC(C)Cl (centres undefined),inactive,inactive,inactive,inactive,inactive,inactive,inactive,,inactive,inactive,inactive,inactive,inactive,inactive,inactive,inactive,inactive,inactive,inactive,inactive
O=c1[nH]c(=O)[nH]c(=O)[nH]1,inactive,inactive,inactive,inactive,inactive,inactive,inactive,,inactive,inactive,inactive,inactive,inactive,inactive,inactive,inactive,inactive,inactive,inactive,inactive
BrCC(Br)c1ccccc1 (centres undefined),inactive,inactive,inactive,inactive,inactive,inactive,inactive,inactive,inactive,inactive,inactive,inactive,inactive,inactive,inactive,inactive,inactive,inactive,inactive,
O=C1c2ccccc2C(=O)N1SC(Cl)(Cl)Cl,24 µM (active),15.1 µM (active) and 7.7 µM (active),38.9 µM (active),inactive,inactive,inactive,inactive,inactive,inactive,,,54.2 µM (active) and 43.6 µM (active),inactive,49 µM (active),,inactive,inactive,inactive,inactive,
C=CC(=O)OCC(CC)(COC(=O)C=C)COC(=O)C=C,6.28 µM (active) and 12.2 µM (active),2.8 µM (active) and 6.11 µM (active),inactive,inactive,inactive,inactive,inactive,,26.4 µM (active),,inactive,inactive,inactive,inactive,,,inactive and 48.6 µM (active),,inactive,
CCOP(=S)(OCC)OP(=S)(OCC)OCC,inactive,inactive,inactive,inactive,inactive,18.2 µM (active),,inactive,inactive,inactive,inactive,inactive,inactive,inactive,inactive,inactive,inactive,inactive,inactive,inactive
Nc1ccc2ccccc2c1,inactive,37.2 µM (active) and 27.3 µM (active),inactive,inactive,inactive,inactive,,inactive,inactive,inactive,inactive,inactive,inactive,inactive,,inactive,inactive,inactive,inactive,inactive
COP(=S)(OC)Oc1ccc(S(=O)(=O)N(C)C)cc1,inactive,inactive,inactive,inactive,inactive,1.29 µM (active),,inactive,inactive,inactive,inactive,inactive,inactive,inactive,,inactive,inactive,inactive,inactive,inactive
ClC1C(Cl)C(Cl)C(Cl)C(Cl)C1Cl (centres undefined),inactive,62.4 µM (active) and inactive,inactive,inactive,inactive,inactive,,inactive,inactive,inactive,inactive,inactive and 54.9 µM (active),inactive,inactive,inactive,inactive,inactive,inactive,,inactive
Nc1c(Cl)c(Cl)nc(C(=O)O)c1Cl,inactive,inactive,inactive,inactive,inactive,inactive,,inactive,inactive,inactive,inactive,inactive,inactive,inactive,inactive,inactive,inactive,,inactive,inactive
CCCCCCCCCCCCCCCl,inactive,inactive,inactive,inactive,inactive,inactive,inactive,,inactive,,inactive,inactive,inactive,inactive,inactive,inactive,inactive,inactive,inactive,inactive
CNC(=O)Oc1c(C(C)(C)C)cc(C)cc1C(C)(C)C,inactive,61.1 µM (active),inactive,inactive,inactive,inactive,,inactive,inactive,inactive,inactive,inactive,inactive,,inactive,inactive,inactive,inactive,inactive,inactive
